PubChem BioAssay (NCATS)
Several values for one entry are separate records, joined by “and”; a condition that tells them apart may be missing. Identical values can stand only once. Inconclusive results are not listed. More than one record can exist for a structure, and the calls need not agree. Activity calls are given as the source filed them. Unless noted, the call rests on the fitted dose curve; in most records, active means well fitted curve in the direction sought with a large enough effect; inconclusive means small, poorly fitted or top-dose-only effect, or another doubt; inactive means no such curve, though single readings can be large; an effect the other way counts as inactive or inconclusive.

Tests used:
[1] = biological target: ATP-dependent DNA helicase Q1 (Homo sapiens) (UniProt P46063); assay: qHTS Validation Assay for Inhibitors of RecQ-Like Dna Helicase 1 (RECQ1) (AID 2353); further: potency means the concentration at half of the fitted maximal effect
Summary of the method: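 RECQ1T1 50 nM; forked duplex (20 bp + 30-nt ss tails) 200 nM, ATP 2 mM final; pH 8.0, 2 mM MgCl2, 2.5 ug/ml poly(dI-dC); 15 min compound preincubation; discontinuous kinetic read over 2 h at RT.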

[2] = Cytometric Cell-Based qHTS for Inhibitors of the mTORC1 Signaling Pathway in MEF (Tsc2-/-, p53-/-) Cells (AID 2660);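 further: Tsc2 and p53 null MEFs carrying empty vector with compound for 24 h; percent of cells above a phospho-rpS6 to PI ratio cutoff in each well; series mostly up to about 38 µM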
Summary of the method: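 Readout: Alexa-488 phospho-rpS6 (Ser235/236) intensity divided by PI intensity, thresholded against 7.5 nM rapamycin wells and reported as % positive cells. PI cell count served as the viability measure. Compound exposure was 24 hrs at 37 degree Celsius.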

[3] = High Content Imaging Cell-Based qHTS for Inhibitors of the mTORC1 Signaling Pathway in MEF Cells (AID 2667); further: potency means the concentration at half of the fitted maximal effect
Summary of the method: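 Read-out is the share of phospho-rpS6-positive cells per well, from Hoechst-normalized Alexa-488 Ser235/236 staining imaged on IN Cell. Cells: WT Tsc2-expressing Tsc2-/-, p53-/- MEFs exposed to compound for 24 hrs.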

[4] = Cytometry Cell-Based qHTS for Inhibitors of the mTORC1 Signaling Pathway in MEF cells (AID 2668); further: potency means the concentration at half of the fitted maximal effect
Summary of the method: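 Phospho-rpS6 (Ser235/236) immunofluorescence over PI signal, scored as % positive cells using thresholds from 7.5 nM rapamycin and DMSO wells, after 24 h compound exposure of WT-Tsc2-rescued Tsc2-/-, p53-/- MEFs. PI cell count recorded for viability.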

[5] = biological target: Ubiquitin carboxyl-terminal hydrolase 2 (Homo sapiens) (UniProt O75604); assay: qHTS Validation Assay for Inhibitors of Ubiquitin-specific Protease USP2a Using CHOP2 as the Reporter (AID 463106)
Summary of the method: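 Fluorescence read-out at Ex 485nm/Em 531nm after 60min RT, following addition of 25nM Ub-CHOP2 plus 25nM reporter substrate to USP2 core (10nM) pretreated 30min with compound. Data normalized to NEM full inhibition; concentration-response curves fitted.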

[6] = biological target: Tumor susceptibility gene 101 protein (Homo sapiens) (UniProt Q99816); assay: qHTS Validation Assay for Iinhibitors of HIV-1 Budding by Blocking the Interaction of PTAP/TSG101 (AID 485342; calls by dose curve)
Sequence of Tumor susceptibility gene 101 protein (Homo sapiens) (Q99816 whole entry, looked up, the tested form may be a part): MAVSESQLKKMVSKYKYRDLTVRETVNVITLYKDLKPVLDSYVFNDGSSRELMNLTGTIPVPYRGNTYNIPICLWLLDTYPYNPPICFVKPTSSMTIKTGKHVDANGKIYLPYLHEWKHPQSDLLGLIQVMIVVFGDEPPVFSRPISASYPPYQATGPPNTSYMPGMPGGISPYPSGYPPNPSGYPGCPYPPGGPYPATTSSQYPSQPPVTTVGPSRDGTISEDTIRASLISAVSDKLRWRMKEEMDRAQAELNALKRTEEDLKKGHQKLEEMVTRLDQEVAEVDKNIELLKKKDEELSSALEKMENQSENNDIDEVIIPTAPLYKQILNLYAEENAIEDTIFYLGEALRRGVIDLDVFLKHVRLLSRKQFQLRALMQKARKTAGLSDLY
Summary of the method: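 Fluorescence polarization of 50 nM FITC-PTAP peptide bound to 10 uM Tsg101 binding domain was read after 20 min room-temperature incubation with compounds, in 10 mM HEPES pH 7.5, 0.15 M NaCl, 0.01% Tween 20.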

[7] = qHTS Validation Assay to Find Inhibitors of Chronic Active B-Cell Receptor Signaling (AID 485345; active means well fitted curve in the direction sought with a large enough effect in the main read-out, with a control signal flat, not every such curve was filed as active)
Summary of the method: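 TMD8 ABC-DLBCL cells stably carrying doxycycline-inducible IkappaBalpha–green luciferase fusion plus unfused red luciferase; compounds 46 uM to 3 nM, 4 h at 37C with doxycycline. Corrected green/red luminescence ratio normalized to 10 uM MG-132 and basal cell wells; curves fitted.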

[8] = biological target: Beta-2 adrenergic receptor (Homo sapiens) (UniProt P07550); assay: qHTS validation assay of beta-arrestin-biased ligands of beta2-adrenergic receptor (AID 485366)
Sequence of Beta-2 adrenergic receptor (Homo sapiens) (P07550 whole entry, looked up): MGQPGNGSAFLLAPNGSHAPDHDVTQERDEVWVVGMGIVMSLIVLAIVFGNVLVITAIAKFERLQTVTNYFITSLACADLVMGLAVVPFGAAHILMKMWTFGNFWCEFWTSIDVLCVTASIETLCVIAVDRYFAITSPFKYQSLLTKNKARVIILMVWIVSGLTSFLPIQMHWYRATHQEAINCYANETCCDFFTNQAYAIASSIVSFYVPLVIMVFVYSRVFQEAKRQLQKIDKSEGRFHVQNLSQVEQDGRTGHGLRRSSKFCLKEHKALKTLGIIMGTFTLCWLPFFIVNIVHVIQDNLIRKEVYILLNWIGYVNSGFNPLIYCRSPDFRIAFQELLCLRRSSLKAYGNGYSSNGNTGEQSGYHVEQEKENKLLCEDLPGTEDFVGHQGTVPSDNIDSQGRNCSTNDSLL
Summary of the method: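 Agonist activity is measured as luciferase luminescence downstream of beta-arrestin recruitment to recombinant beta2-AR in Tango cells. Exposure lasts 18 hr at 37 degrees C, and curves are categorized by r2, response size and activity.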

[9] = biological target: ATP-dependent 6-phosphofructokinase (Trypanosoma brucei brucei) (UniProt O15648); assay: qHTS Validation Assay to Find Inhibitors of T. brucei phosphofructokinase (AID 485368)
Sequence of ATP-dependent 6-phosphofructokinase (Trypanosoma brucei brucei) (O15648 whole entry, looked up): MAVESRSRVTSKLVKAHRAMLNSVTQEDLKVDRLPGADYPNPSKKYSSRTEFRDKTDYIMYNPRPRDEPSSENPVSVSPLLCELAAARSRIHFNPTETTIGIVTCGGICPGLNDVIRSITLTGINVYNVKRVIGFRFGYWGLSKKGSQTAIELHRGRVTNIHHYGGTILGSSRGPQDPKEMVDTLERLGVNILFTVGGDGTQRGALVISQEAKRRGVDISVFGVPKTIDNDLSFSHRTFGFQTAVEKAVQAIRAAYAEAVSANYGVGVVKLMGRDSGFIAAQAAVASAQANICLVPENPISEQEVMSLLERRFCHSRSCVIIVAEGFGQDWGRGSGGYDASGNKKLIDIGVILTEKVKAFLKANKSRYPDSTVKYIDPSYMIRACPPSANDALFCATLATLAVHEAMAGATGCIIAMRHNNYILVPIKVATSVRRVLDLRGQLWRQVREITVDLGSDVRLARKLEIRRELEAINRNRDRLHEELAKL
Summary of the method: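 Inhibition derived from concentration-response curves of luminescence, ranked by r2, response size and curve class; the underlying reaction used 1.25 nM PFK, 0.1 mM ATP and 0.5 mM F6P, 45 min, room temperature.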

[10] = Quantitative high throughput screen for delayed death inhibitors of the malarial parasite plastid, 96 hour incubation (AID 488745); further: nearly all actives have a fitted effect of over 70% in size; further: potency means the concentration at half of the fitted maximal effect
Summary of the method: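 Decreased firefly luciferase luminescence indicates inhibited growth of reporter-integrated P. falciparum after two generations (96 h, 37 C, 5% CO2). Infected erythrocytes at 0.1% parasitemia, 2% hematocrit, in Albumax-supplemented RPMI 1640.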

[11] = Quantitative high throughput screen for delayed death inhibitors of the malarial parasite plastid, 48 hour incubation (AID 488752); further: nearly all actives have a fitted effect of over 65% in size; further: potency means the concentration at half of the fitted maximal effect
Summary of the method: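 One-generation (48 h) growth assay: a decrease in luciferase signal from an integrated reporter in P. falciparum-infected red cells (0.1% parasitemia, 2% hematocrit) after compound exposure at 37 C indicates parasite inhibition.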

[12] = biological target: Thioredoxin reductase 1, cytoplasmic (Rattus norvegicus) (UniProt O89049); assay: qHTS Assay for Inhibitors of Mammalian Selenoprotein Thioredoxin Reductase 1 (TrxR1) (AID 488773); details: Potency: inhibition; further: nearly all actives have a fitted effect of over 40% in size; further: potency means the concentration at half of the fitted maximal effect
Sequence of Thioredoxin reductase 1, cytoplasmic (Rattus norvegicus) (O89049 whole entry, looked up): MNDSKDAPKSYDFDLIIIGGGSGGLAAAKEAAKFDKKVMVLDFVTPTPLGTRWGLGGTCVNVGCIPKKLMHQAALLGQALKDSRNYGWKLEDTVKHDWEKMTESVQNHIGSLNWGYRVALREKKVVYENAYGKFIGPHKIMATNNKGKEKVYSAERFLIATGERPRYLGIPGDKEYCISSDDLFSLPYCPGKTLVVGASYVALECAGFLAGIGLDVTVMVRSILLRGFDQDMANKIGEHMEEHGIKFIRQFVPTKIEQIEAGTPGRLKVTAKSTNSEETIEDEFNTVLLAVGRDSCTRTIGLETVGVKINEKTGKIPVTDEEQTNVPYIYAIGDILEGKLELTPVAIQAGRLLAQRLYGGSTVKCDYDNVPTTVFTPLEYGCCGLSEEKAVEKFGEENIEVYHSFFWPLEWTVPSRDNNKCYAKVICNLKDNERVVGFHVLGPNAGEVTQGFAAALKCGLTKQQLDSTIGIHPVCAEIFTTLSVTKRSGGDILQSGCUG
Summary of the method: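 Inhibition is scored from the loss of NADPH fluorescence between first and last reads of an 8-min kinetic run. Selenite (400 uM) was the substrate, added after 15 min compound preincubation at room temperature.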

[13] = biological target: Flap endonuclease 1 (Homo sapiens) (UniProt P39748); assay: qHTS Validation Assay for the Inhibitors of Human Flap endonuclease 1 (FEN1) (AID 488816); further: potency means the concentration at half of the fitted maximal effect
Sequence of Flap endonuclease 1 (Homo sapiens) (P39748 whole entry, looked up): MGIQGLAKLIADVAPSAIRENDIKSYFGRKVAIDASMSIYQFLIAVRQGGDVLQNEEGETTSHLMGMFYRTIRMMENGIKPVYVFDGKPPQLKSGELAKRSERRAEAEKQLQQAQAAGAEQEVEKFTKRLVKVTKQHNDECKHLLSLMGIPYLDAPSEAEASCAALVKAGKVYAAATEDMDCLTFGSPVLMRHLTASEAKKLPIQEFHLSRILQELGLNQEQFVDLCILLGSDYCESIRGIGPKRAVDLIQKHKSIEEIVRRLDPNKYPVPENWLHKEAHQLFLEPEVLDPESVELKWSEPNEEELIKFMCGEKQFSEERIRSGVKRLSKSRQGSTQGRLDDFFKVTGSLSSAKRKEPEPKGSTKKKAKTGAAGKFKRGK
Summary of the method: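 Enzyme reagent 10 nM; cpds pinned; 15 min RT preinc.; substrate 50 nM final; reads t=0 and 15 min; no-enzyme buffer wells as neg. control; normalized data, 4-parameter Hill fit.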

[14] = biological target: M-phase phosphoprotein 8 (Homo sapiens) (UniProt Q99549); assay: qHTS Validation Assay for Inhibitors for MPP8 Chromodomain Interactions with Methylated Histone Tails (AID 488949); further: nearly all actives have a fitted effect of over 55% in size; further: potency means the concentration at half of the fitted maximal effect
Sequence of M-phase phosphoprotein 8 (Homo sapiens) (Q99549 whole entry, looked up): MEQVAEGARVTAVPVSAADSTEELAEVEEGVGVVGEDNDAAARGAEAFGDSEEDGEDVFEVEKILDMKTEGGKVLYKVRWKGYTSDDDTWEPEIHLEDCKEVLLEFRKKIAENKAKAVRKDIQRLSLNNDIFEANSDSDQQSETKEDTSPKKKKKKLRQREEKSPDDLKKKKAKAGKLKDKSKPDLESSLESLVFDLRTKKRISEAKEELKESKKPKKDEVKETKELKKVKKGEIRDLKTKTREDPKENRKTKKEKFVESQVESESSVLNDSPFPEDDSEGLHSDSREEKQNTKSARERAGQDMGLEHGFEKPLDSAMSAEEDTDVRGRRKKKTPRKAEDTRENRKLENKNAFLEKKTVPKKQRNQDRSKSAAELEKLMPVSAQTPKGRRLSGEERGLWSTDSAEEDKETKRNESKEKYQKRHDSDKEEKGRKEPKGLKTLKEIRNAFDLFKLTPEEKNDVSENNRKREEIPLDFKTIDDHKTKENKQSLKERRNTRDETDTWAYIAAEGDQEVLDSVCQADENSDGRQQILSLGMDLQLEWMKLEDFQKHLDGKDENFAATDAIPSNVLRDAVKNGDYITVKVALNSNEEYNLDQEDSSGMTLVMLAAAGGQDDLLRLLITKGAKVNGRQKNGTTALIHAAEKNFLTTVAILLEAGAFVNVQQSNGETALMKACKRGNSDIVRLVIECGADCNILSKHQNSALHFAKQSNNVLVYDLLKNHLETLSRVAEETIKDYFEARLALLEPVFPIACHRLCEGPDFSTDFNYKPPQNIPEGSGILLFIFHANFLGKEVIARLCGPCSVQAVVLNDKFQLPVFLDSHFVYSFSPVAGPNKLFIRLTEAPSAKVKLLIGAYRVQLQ
Summary of the method: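 AlphaScreen proximity signal from streptavidin donor and Ni-chelate acceptor beads (10 ug/mL each) reported binding of MPP8 to trimethyl-K9 H3(1-18) peptide, both at 50 nM. The complex formed 30 min before a 30 min compound exposure at room temperature, in PBS pH 7.4.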

[15] = biological target: Methanococcus maripaludis chaperonin (MmCpn) (UniProt Q6LX38); assay: High-Throughput Screening for Modulators of Cytosolic Chaperonin Activity: MmCpn Primary Screen (AID 488978);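 further: 50 nM MmCpn enzyme hydrolysing 30 µM ATP at 37 °C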
Sequence of Methanococcus maripaludis chaperonin (MmCpn) (Q6LX38 1-543): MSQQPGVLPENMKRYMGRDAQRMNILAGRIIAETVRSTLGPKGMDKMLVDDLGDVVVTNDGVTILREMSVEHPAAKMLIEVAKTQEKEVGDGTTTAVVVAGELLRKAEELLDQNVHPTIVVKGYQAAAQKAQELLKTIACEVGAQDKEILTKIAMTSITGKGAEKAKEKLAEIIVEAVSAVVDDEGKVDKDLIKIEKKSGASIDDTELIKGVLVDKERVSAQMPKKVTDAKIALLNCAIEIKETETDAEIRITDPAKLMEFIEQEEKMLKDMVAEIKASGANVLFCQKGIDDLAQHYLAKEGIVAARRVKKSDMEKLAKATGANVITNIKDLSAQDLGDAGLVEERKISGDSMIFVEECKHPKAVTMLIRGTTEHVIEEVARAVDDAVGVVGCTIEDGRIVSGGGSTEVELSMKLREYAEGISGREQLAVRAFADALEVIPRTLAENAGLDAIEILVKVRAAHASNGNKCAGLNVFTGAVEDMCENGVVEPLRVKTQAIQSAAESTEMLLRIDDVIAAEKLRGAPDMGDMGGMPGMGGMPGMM
Summary of the method: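 ATPase activity of 50 nM MmCpn was assayed with 30 uM ATP, 10 minutes at 37C, after a 5 min compound preincubation at room temperature. ADP production was read as HTRF emission at 590 and 665 nm.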

[16] = biological target: Transient receptor potential cation channel subfamily V member 1 (Homo sapiens) (UniProt Q8NER1); assay: HTS Assay for Compounds that Act as Enhancers of the Vanilloid Receptor 1 (AID 488979)
Sequence of Transient receptor potential cation channel subfamily V member 1 (Homo sapiens) (Q8NER1 whole entry, looked up): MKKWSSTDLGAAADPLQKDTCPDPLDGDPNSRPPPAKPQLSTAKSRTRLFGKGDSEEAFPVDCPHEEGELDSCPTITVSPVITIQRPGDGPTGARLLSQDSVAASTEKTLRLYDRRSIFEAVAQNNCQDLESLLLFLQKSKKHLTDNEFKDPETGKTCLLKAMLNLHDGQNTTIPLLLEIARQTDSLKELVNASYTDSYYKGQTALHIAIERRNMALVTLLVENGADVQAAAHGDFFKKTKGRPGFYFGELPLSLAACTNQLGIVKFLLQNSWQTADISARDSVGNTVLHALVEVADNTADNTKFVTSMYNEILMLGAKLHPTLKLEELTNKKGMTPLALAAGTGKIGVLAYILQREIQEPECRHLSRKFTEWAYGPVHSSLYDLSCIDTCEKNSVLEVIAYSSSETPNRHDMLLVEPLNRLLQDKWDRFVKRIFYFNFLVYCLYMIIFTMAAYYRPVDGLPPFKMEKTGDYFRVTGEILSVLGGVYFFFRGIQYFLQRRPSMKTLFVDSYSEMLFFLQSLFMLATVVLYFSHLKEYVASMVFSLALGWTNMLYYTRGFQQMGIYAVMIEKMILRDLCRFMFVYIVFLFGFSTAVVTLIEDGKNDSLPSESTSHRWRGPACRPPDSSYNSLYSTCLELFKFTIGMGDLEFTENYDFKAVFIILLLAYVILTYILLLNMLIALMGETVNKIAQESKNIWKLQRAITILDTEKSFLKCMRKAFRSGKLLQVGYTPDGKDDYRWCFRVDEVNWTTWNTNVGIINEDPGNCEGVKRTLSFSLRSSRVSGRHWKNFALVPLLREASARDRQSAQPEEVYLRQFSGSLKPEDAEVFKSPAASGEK
Summary of the method: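 TRPV1 cells loaded with Fluo-8 calcium dye; compound added and Ca2+ signal (ex 480/em 520 nm) followed 3 min, then capsaicin at EC20 added and read 2 more min to detect enhancement.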

[17] = biological target: RecQ-like DNA helicase BLM (Homo sapiens) (UniProt P54132); assay: qHTS Validation Assay for Inhibitors of Bloom's syndrome helicase (BLM) (AID 2364)
Summary of the method: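 50 nM BLM preincubated 15 min at room temperature with compound in pH 8.0 Tris buffer containing 2.5 ug/ml poly(dI-dC); started with 200 nM TAMRA/BHQ-2 forked duplex and 2 mM ATP (final). Unwinding read as TAMRA fluorescence increase, two reads 2 h apart.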

[18] = biological target: Thioredoxin reductase 1, cytoplasmic (Rattus norvegicus) (UniProt O89049); assay: qHTS Assay for Substrates of Mammalian Selenoprotein Thioredoxin Reductase 1 (TrxR1) (AID 488772);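 further: series mostly up to about 57 µM; a drop in NADPH fluorescence below the no-compound background marks a TrxR1 substrate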
Summary of the method: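 In this dual-purpose format, potential substrates are identified from the first fluorescence read after selenite addition, not from the 8-minute delta. Rat enzyme is preincubated with NADPH and then with compound at ~22 deg C.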

[19] = biological target: Chromobox protein homolog 1 (Homo sapiens) (UniProt P83916); assay: qHTS Validation Assay for Inhibitors of HP1-beta Chromodomain Interactions with Methylated Histone Tails (AID 488953); further: nearly all actives have a fitted effect of over 50% in size; further: potency means the concentration at half of the fitted maximal effect
Sequence of Chromobox protein homolog 1 (Homo sapiens) (P83916 whole entry, looked up): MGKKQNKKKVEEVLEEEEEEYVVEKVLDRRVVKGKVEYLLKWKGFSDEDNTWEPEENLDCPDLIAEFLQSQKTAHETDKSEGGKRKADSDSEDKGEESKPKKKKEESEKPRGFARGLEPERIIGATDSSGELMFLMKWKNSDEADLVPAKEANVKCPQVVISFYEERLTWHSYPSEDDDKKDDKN
Summary of the method: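 AlphaScreen proximity signal from streptavidin donor and nickel chelate acceptor beads (final 10 ug/mL) after 30 min dark incubation. Compounds had 30 min at room temperature with preformed complex of 50 nM HP1-beta and 50 nM b-H3(1-18)K9me3 in PBS pH 7.4 with 0.01% Tween-20.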

Measured: Potency

OC(CN1CCN(c2cccc(Cl)c2)CC1)C(c1ccccc1)c1ccccc1 (stereo unspecified)
not listed: [17] | [18] | [19]
inactive: all other assays above

Cc1nc2n(c(=O)c1CCN1CCC(c3noc4cc(F)ccc34)CC1)CCCC2
inactive: [1] | [17] | [10] | [11] | [14] | [16]

COc1cc2nc(N3CCN(C(=O)C4CCCO4)CC3)nc(N)c2cc1OC (stereo unspecified)
not listed: [7] | [10]
inactive: all other assays above

CCN(CC)C(=S)SSC(=S)N(CC)CC
active: [19] 28.2 µM
10 µM (active) and inactive: [14]
inactive: [1] | [17] | [3] | [5] | [6] | [8] | [18] | [13] | [15]

CN(C)CCCC1(c2ccc(F)cc2)OCc2cc(C#N)ccc21 (stereo unspecified)
not listed: [9] | [16] | [17]
inactive: all other assays above

O=Nc1c(-c2c(O)[nH]c3cc(Br)ccc23)[nH]c2ccccc12
active: [3] 2.33 µM | [4] 5.21 µM | [10] 4.65 µM | [11] 10.4 µM | [14] 3.55 µM and 5.97 µM | [19] 2.82 µM
not listed: [2] | [7] | [9] | [15] | [17]
inactive: all other assays above

C[C@H](Cc1ccc(O)c(O)c1)[C@@H](C)Cc1ccc(O)c(O)c1
active: [1] 11.2 µM | [10] 13.1 µM | [12] 9.47 µM | [13] 0.752 µM | [14] 25.1 µM and 23.8 µM | [19] 31.6 µM
not listed: [4] | [7] | [9] | [11] | [17]
inactive: all other assays above

NNc1nncc2ccccc12
not listed: [10] | [11] | [17] | [18]
inactive: all other assays above

COc1ccccc1N1CCN(CCN(C(=O)C2CCCCC2)c2ccccn2)CC1
not listed: [17]
inactive: all other assays above

CC1(C)C(=O)N(CCN2CCC(C(=O)c3ccc(F)cc3)CC2)c2ccccc21
not listed: [7] | [9] | [10] | [11] | [17] | [19]
inactive: all other assays above

NC(=NCc1ccccc1)NC(=O)c1nc(Cl)c(N)nc1N
active: [10] 2.62 µM | [11] 2.94 µM
not listed: [7] | [13]
inactive: all other assays above

Oc1ccc(-c2nc(-c3ccc(F)cc3)c(-c3ccncc3)[nH]2)cc1
active: [19] 56.2 µM
31.6 µM (active) and inactive: [14]
not listed: [7] | [17]
inactive: all other assays above

CNC[C@H](O)c1ccc(O)c(O)c1
active: [3] 26.1 µM | [13] 10.6 µM
not listed: [4] | [8] | [9] | [12] | [17]
inactive: all other assays above

C[C@@H](N)C1CCC(C(=O)Nc2ccncc2)CC1 (stereo partly specified)
not listed: [9]
inactive: all other assays above
